From PubChem BioAssay (Tox21)
Records with an inconclusive call do not appear. Active and inactive are the calls of the source. Unless noted, the call rests on the fitted dose curve.

Assays:
[1] = Nuclear factor erythroid 2-related factor 2/antioxidant responsive element (Nrf2/ARE) small molecule agonists: qHTS cell viability counter screen in human keratinocytes (AID 1919968; active means well fitted curve in the direction sought with a large enough effect in the repeat runs; an effect the other way counts as inactive or inconclusive; further: nearly all actives have a fitted effect of over 55% in size)
Summary of the method: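 Viability counter-screen: KeratinoSens reporter cells, DMSO-delivered compounds, 23 h at 37 C, CellTiter-Fluor fluorescence.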

[2] = Nuclear factor erythroid 2-related factor 2/antioxidant responsive element (Nrf2/ARE) small molecule agonists: luciferase reporter gene qHTS assay in human keratinocytes (AID 1919969); further: nearly all actives have a fitted effect of over 35% in size
[3] = target: Gonadotropin-releasing hormone receptor (Homo sapiens) (UniProt P30968); experiment: Human gonadotropin-releasing hormone receptor (GnRHR) small molecule agonists, calcium flux assay in GnRHR-HEK293 cells (AID 1920063); further: nearly all actives have a fitted effect of over 35% in size
Sequence of Gonadotropin-releasing hormone receptor (Homo sapiens) (P30968 whole entry, looked up): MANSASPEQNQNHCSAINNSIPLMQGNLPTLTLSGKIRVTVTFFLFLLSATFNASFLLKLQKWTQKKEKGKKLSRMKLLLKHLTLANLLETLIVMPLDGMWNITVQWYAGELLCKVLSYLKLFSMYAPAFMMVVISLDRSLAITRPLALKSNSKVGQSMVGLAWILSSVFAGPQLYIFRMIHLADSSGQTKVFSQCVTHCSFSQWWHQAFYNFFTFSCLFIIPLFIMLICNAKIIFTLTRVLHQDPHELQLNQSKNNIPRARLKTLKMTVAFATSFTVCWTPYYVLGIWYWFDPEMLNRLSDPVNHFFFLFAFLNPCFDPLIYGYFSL
Summary of the method: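 Tox21-format agonist screen using human GnRHR-expressing HEK293 cells and a fluorescent calcium dye; kinetic 3-min fluorescence reading after compound addition, 15-point concentration series run in triplicate.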

[4] = target: KiSS-1 receptor (Homo sapiens) (UniProt Q969F8); experiment: Human kisspeptin (KISS1R) small molecule agonists, calcium flux assay in KISS1R-HEK293 cells (AID 1920064; active means well fitted curve in the direction sought with a large enough effect in the repeat runs; an effect the other way counts as inactive or inconclusive)
Sequence of KiSS-1 receptor (Homo sapiens) (Q969F8 whole entry, looked up): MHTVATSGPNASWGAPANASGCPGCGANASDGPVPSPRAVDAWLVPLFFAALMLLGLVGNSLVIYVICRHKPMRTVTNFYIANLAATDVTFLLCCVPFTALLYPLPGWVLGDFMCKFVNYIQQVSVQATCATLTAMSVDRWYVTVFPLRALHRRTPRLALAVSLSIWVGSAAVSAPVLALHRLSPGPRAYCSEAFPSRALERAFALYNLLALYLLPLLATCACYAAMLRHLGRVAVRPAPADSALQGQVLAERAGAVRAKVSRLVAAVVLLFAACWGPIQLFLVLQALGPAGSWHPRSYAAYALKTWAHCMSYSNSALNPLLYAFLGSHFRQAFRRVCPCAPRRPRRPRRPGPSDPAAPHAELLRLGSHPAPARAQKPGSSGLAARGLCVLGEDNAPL
Summary of the method: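 Intracellular calcium mobilization in KISS1R-HEK293 cells was recorded by fluorescence (Ex/Em 480/540) for 3 min following compound addition to cells pre-loaded 1 h with calcium dye.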

[5] = G protein-coupled receptor (GPCR) small molecule agonists, calcium flux assay: HEK293 wild type cell line counter screen (AID 1920065)
Summary of the method: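 In this agonist-mode screen, ATP is the positive control and DMSO the vehicle. Cells grow 18 h before a 1 h dye incubation at 37 C; signal is taken at Ex/Em 480/540 over 3 min.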

[6] = p53 small molecule agonists, cell-based qHTS assay with human liver microsomes (AID 1963577)
Summary of the method: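 Fluorescence of the beta-lactamase reporter in p53RE-bla cells, detected with LiveBLAzer substrate (2 h, room temperature, dark), served as the read-out after 16 h compound exposure at 37 C with human liver microsomes and NADPH, each 0.5 mg/mL final.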

[7] = p53 small molecule agonists, cell-based qHTS assay with rat liver microsomes (AID 1963578)
Summary of the method: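 Cells carrying a p53 response element–beta-lactamase reporter were plated and rested 5 h, then dosed with compound in DMSO plus rat liver microsomes and NADPH, each at 0.5 mg/mL final. After 16 h at 37 C, LiveBLAzer substrate was added for 2 h.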

[8] = p53 small molecule agonists, cell-based qHTS assay with human liver microsomes: qHTS cell viability counter screen (AID 1963579); further: nearly all actives have a fitted effect of over 45% in size
Summary of the method: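 Cytotoxicity counter screen: p53RE-bla, 4,000 cells/well; 5 h settle, 37 C/5% CO2; cpd + HLM 0.5 mg/mL + NADPH 0.5 mg/mL (final); 16 h, 37 C; CellTiter-Glo, 30 min RT, luminescence.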

[9] = p53 small molecule agonists, cell-based qHTS assay with rat liver microsomes: qHTS cell viability counter screen (AID 1963580); further: nearly all actives have a fitted effect of over 45% in size
Summary of the method: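 In HCT-116 cells carrying a p53 response element-bla reporter, compounds were metabolically activated in situ by rat liver microsomes with NADPH over 16 h. Cell ATP content then served as the cytotoxicity measure.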

[10] = p53 small molecule agonists, cell-based qHTS assay: qHTS cell viability counter screen (AID 1963581); further: nearly all actives have a fitted effect of over 45% in size
Summary of the method: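 Compounds are pinned onto HCT-116 p53RE-bla cells and left 16 h at 37 C. Following the reporter FRET read, ATP is quantified by CellTiter-Glo luminescence after 30 min at room temperature.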

[11] = p53 small molecule agonists, cell-based qHTS assay (AID 1963582; active means well fitted activation curve with a large enough effect in the signal ratio in the repeat runs, not every such curve was filed as active; the % refers to the signal ratio)
Summary of the method: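 Agonist activity was scored from beta-lactamase FRET fluorescence in p53RE-bla cells treated 16 h at 37 C with compounds in DMSO, substrate incubation being 2 h at room temperature.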

[12] = target: 5-hydroxytryptamine receptor 2A (Homo sapiens) (UniProt P28223); experiment: 5-hydroxytryptamine receptor 2A (HTR2A) small molecule antagonists, cell-based qHTS assay (AID 1963586); further: nearly all actives have a fitted effect of over 45% in size
Sequence of 5-hydroxytryptamine receptor 2A (Homo sapiens) (P28223 whole entry, looked up): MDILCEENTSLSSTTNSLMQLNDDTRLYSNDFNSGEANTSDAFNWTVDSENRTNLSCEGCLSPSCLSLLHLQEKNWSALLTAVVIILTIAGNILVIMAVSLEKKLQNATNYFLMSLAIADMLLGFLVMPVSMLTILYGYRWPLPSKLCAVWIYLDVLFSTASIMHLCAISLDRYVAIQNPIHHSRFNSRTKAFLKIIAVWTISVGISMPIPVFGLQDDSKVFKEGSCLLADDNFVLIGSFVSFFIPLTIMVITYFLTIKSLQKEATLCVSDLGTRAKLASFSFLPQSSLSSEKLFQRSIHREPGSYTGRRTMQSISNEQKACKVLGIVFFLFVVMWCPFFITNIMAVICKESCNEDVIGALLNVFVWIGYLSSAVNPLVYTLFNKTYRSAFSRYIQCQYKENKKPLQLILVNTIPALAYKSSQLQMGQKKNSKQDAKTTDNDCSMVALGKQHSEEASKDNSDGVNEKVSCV
Summary of the method: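 Antagonist-mode intracellular calcium assay: DOI (4 nM) added after 5 min compound pre-incubation at room temperature to dye-loaded HTR2A-CHO cells. Fluorescence followed for 3 min, sampled every second.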

[13] = target: 5-hydroxytryptamine receptor 2A (Homo sapiens) (UniProt P28223); experiment: 5-hydroxytryptamine receptor 2A (HTR2A) small molecule agonists, cell-based qHTS assay (AID 1963587); further: nearly all actives have a fitted effect of over 30% in size
Summary of the method: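 HTR2A-CHO cells, plated 18 h at 37 C/5% CO2, dye-loaded 1 h at 37 C; compounds in DMSO added by pin tool (agonist mode). Intracellular calcium flux read as kinetic fluorescence on FDSS over 2 min at 1 s intervals.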

[14] = target: Muscarinic acetylcholine receptor M1 (Homo sapiens) (UniProt P11229); experiment: Cholinergic receptor muscarinic 1 (CHRM1) small molecule antagonists, cell-based qHTS assay (AID 1963588); further: nearly all actives have a fitted effect of over 40% in size
Sequence of Muscarinic acetylcholine receptor M1 (Homo sapiens) (P11229 whole entry, looked up): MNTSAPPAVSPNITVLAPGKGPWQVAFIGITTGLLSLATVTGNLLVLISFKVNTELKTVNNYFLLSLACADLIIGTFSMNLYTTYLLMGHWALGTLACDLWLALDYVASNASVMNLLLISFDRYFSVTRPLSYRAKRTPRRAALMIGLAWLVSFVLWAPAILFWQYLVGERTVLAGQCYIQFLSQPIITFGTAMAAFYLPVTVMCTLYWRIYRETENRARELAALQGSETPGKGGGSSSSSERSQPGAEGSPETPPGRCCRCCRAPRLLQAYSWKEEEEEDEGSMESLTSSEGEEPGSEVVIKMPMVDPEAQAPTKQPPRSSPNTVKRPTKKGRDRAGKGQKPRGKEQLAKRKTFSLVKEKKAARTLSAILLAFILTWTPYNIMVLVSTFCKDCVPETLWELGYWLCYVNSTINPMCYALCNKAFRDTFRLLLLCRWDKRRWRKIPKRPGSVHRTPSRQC
Summary of the method: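 CHRM1-CHO calcium-flux assay, antagonist mode. Cells were seeded 18 h, dye-loaded 1 h at 37 C and given compound for 5 min at RT, then acetylcholine was added at 50nM. FDSS fluorescence was read 3 min; 15 concentrations, three runs.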

[15] = target: Muscarinic acetylcholine receptor M1 (Homo sapiens) (UniProt P11229); experiment: Cholinergic receptor muscarinic 1 (CHRM1) small molecule agonists, cell-based qHTS assay (AID 1963589); further: nearly all actives have a fitted effect of over 35% in size
Summary of the method: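 Stable CHRM1-CHO cells (human receptor) were incubated 18 h, dye-loaded for 1 h at 37 C and exposed to test compounds for agonist activity, with calcium-dependent fluorescence followed kinetically.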

[16] = cAMP Responsive Elements (CRE) small molecule agonists, cell-based qHTS assay (AID 1963590)
Summary of the method: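 FRET-based beta-lactamase readout (LiveBLAzer B/G, 2 h RT) quantified CRE activation in HEK 293T CRE-bla cells after 3 h treatment with DMSO-dissolved compounds.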

[17] = cAMP Responsive Elements (CRE) small molecule antagonists, cell-based qHTS assay (AID 1963591; active means well fitted inhibition curve with a large enough effect in the signal ratio in the repeat runs, not every such curve was filed as active; the % refers to the signal ratio)
Summary of the method: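 qHTS in CRE-bla HEK 293T cells: compound in DMSO, then 0.25 uM NKH477 (final), 3 h at 37 °C/5% CO2; beta-lactamase FRET read-out after 2 h substrate incubation.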

[18] = target: Beta-2 adrenergic receptor (Homo sapiens) (UniProt P07550); experiment: Adrenergic beta2 receptor (ADRB2) small molecule antagonists, cell-based qHTS assay (AID 1963592); further: series mostly up to about 92 µM; nearly all actives have a fitted effect of over 50% in size
Sequence of Beta-2 adrenergic receptor (Homo sapiens) (P07550 whole entry, looked up): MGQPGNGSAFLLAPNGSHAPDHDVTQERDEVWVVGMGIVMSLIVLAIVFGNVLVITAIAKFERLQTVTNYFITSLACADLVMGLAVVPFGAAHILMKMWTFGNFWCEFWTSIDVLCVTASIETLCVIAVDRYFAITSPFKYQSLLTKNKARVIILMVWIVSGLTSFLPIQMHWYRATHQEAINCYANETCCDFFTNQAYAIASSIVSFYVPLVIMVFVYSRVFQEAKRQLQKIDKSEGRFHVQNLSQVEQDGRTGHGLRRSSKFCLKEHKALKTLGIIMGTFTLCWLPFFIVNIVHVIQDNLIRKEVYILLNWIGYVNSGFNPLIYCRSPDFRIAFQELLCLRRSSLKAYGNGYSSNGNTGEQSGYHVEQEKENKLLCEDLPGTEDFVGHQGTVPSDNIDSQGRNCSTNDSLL
Summary of the method: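 Cells (CHO, stable ADRB2 overexpression) incubated 18-20hr at 37C; compounds added from DMSO; agonist mix (1nM isoproterenol, 100uM IBMX, 25uM Ro-20-1724) added; 0.5hr RT; d2-cAMP and anti-cAMP-cryptate added; 1hr RT; 665/615 nm read.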

[19] = target: D(2) dopamine receptor (Homo sapiens) (UniProt P14416); experiment: Dopamine D2 receptor (DRD2) small molecule agonists, cell-based qHTS assay (AID 1963594); further: nearly all actives have a fitted effect of over 35% in size
Sequence of D(2) dopamine receptor (Homo sapiens) (P14416 whole entry, looked up): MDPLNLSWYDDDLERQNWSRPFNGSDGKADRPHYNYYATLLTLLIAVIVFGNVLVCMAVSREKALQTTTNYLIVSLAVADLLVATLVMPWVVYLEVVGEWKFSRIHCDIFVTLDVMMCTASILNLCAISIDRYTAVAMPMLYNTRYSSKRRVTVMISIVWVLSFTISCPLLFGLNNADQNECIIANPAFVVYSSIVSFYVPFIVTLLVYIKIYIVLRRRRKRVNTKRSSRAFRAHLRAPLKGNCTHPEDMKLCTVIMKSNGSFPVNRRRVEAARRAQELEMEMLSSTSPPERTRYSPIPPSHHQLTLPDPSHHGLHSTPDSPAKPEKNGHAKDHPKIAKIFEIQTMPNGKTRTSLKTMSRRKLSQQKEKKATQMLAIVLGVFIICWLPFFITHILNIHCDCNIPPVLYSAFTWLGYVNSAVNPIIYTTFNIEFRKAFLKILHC
Summary of the method: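 HEK293 cells stably expressing DRD2 were cultured 24 h at 37 C, then given Ro20-1724 (0.1 mM final) and compounds for 10 min at room temperature. NKH477 (200nM) was then added for 30 min. cAMP was read by HTRF.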

[20] = target: D(2) dopamine receptor (Homo sapiens) (UniProt P14416); experiment: Dopamine D2 receptor (DRD2) small molecule antagonists, cell-based qHTS assay (AID 1963595; active means well fitted inhibition curve with a large enough effect in the signal ratio in the repeat runs, with a control signal flat; the % refers to the signal ratio)
Summary of the method: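 Cells were plated and grown for 24 h at 37 °C. Ro20-1724 (0.1 mM final) went in first, then compound for 10 min. NKH477 (200 nM) with quinpirole (12 nM) followed for 30 min at RT, then HTRF detection reagents for 1 h.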

Measured: Potency

O=C(O)CNC(=O)c1ccc([N+](=O)[O-])cc1
inactive: all assays above

CC(C)(C)c1n[nH]c(=S)n(N)c1=O
not listed: [17]
inactive: all other assays above

CCCCOCC(C)O (stereo not given)
not listed: [19]
inactive: all other assays above

CC(C)(C)C1(CCc2ccc(Cl)cc2)CO1 (stereo not given)
not listed: [19]
inactive: all other assays above

CCCc1ncc(C(=O)O)s1
not listed: [18]
inactive: all other assays above

CCCCCOC(=O)CCCC
not listed: [19]
inactive: all other assays above

O=C(O)c1cccc(C(=O)O)c1C(=O)O
not listed: [17] | [20]
inactive: all other assays above

O=C(O)CCN(C1(C(=O)NO)CCCC1)S(=O)(=O)c1ccc(Oc2ccc(F)cc2)cc1
not listed: [17]
inactive: all other assays above

CCc1cccc(C)c1N(C(=O)C(=O)O)C(C)COC (stereo not given)
not listed: [17]
inactive: all other assays above

O=C1O[C@@H]2[C@@H](O)[C@H](O)O[C@@H]2[C@H]1O
not listed: [19]
inactive: all other assays above
